Consider ten compounds from the supplement of paper PMC6124720.

Counter-ions that a name gives are not always drawn.
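Also: biolog Phenotype Microarray plates PM21–25, OD595 followed daily over 11 days, growth curves converted to index, mean of two independent experiments.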

The assay relates to Pseudogymnoascus destructans 20631-21. Kind of assay: growth activity index (DuctApe, 0 = no growth, 9 = maximal growth) (index 0-9); higher = more fungal growth (less inhibition), active = 0 or less; extreme values may be limits of the assay. As to conditions: concentration level (1-4, increasing; Biolog proprietary): 3; temperature: 13 °C; YPD.
As to `O.O=S(=O)([O-])[O-].O=S(=O)([O-])[O-].O=S(=O)([O-])[O-].[Al+3].[Al+3]` [Aluminum sulfate] (Biolog plate: PM24), the growth activity index is 6 (inactive).
The value for `N=C(N)N` [Guanidine hydrochloride] (Biolog plate: PM21) was 0.5 (inactive); that for `N=C(N)c1ccc(OCCCCCOc2ccc(C(=N)N)cc2)cc1` [Pentamidine Isethionate] (Biolog plate: PM24) was 8 (inactive).
As for `O=C(O)CN(CCN(CC(=O)O)CC(=O)O)CC(=O)O` (Biolog plate: PM21), the growth activity index is 5 (inactive).
As for `CC(CN1c2ccccc2Sc2ccccc21)N(C)C` (stereo not given) [Promethazine] (Biolog plate: PM21), the growth activity index is 1 (inactive).
The value for `O=P(O)(O)OP(=O)(O)O` [Sodium pyrophosphate] (Biolog plate: PM24) was 4.67 (inactive).
Consider `Clc1ccc(COC(Cn2ccnc2)c2ccc(Cl)cc2Cl)c(Cl)c1` (stereo not given) [Miconazole Nitrate] (Biolog plate: PM24), for which the growth activity index was 0.333 (inactive).
With `O=c1[nH]c(=O)n([C@H]2C[C@H](O)[C@@H](CO)O2)cc1F` [Fluorodeoxyuridine] (Biolog plate: PM25) the figure was 4.33 (inactive); with `CCCCCCCCCCCC[N+](C)(C)CCOc1ccccc1` [Domiphen bromide] (Biolog plate: PM21), 0 (active); with `CN[C@@H]1[C@@H](O[C@H]2O[C@H](CO)[C@@H](N)[C@H](O)[C@H]2O)OC2C[C@@H](N)[C@@H](O[C@H]3[C@H](O)[C@@H](O)[C@H](N)C[C@@H]3N)OC2[C@@H]1O` (stereo not given in full) [Apramycin] (Biolog plate: PM24), 7.67 (inactive).
